Sampled rows, rich in hits. Any-hit rate of the full collection: about 2.5%.
Pol kappa inh: qHTS for Inhibitors of Polymerase Kappa | DNA polymerase kappa (Homo sapiens), Q9UBT6 | purified Pol kappa, fluorescent DNA synthesis assay, 10 min | Potency, µM (top dose mostly 107 µM), without a hit: top-dose activity, negative = inhibition, most hits filed as inhibitors | actives 0.53% (n = 400,000) | AID 588579, 2011; note: % is set by controls: 0 for no effect and ±100 for the full control effect
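Activity was followed as the change in fluorescence between reads at 0 and 10 min after starting the reaction with 50 nM substrate. Beforehand, 10 nM polymerase had been preincubated with compound for 15 min at room temperature.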
WRN helicase inh: qHTS for Inhibitors of WRN Helicase | Bifunctional 3'-5' exonuclease/ATP-dependent helicase WRN (Homo sapiens), Q14191 | WRN helicase unwinding, fluorescent forked duplex, kinetic | Potency, µM (series often up to 114 µM), without a hit: top-dose activity change, negative = inhibition, usual class: inhibitors | actives 0.46% (n = 360,000) | AID 651768, 2012; note: % is set by controls: 0 for no effect and ±100 for the full control effect; nearly all actives have a fitted effect of over 55% in size
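Kinetic red-fluorescence monitoring (525/598 nm) tracks WRN helicase activity after 100 nM fluorophore-quencher forked duplex and 2 mM ATP are added to 20 nM enzyme pretreated 15 min at room temperature with compound.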
Pol iota inh: qHTS for Inhibitors of Polymerase Iota | DNA polymerase iota (Homo sapiens), Q9UNA4 | Pol iota fluorescent replication assay, 10 min | Potency, µM (highest dose often 115 µM), inactives show at the highest dose activity, negative = inhibition, hits mostly inhibitors | actives 1% (n = 390,000) | AID 588590, 2011
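Fluorescent replication assay read twice, at 0 min and 10 min after adding 50 nM (final) substrate. Enzyme (10 nM) and compounds were first incubated 15 min at room temperature; enzyme-free buffer wells were negative controls.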
Pol eta inh: qHTS for Inhibitors of Polymerase Eta; DNA polymerase eta (Homo sapiens), Q9Y253; recombinant Pol eta, fluorescent DNA replication assay; Potency, µM (top dose mostly 114 µM), inactives show at the top dose activity change, negative = inhibition, most hits filed as inhibitors; actives 1.2% (n = 390,000); AID 588591, 2011; note: % is set by controls: 0 for no effect and ±100 for the full control effect
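Pol eta (10 nM) was preincubated with compounds for 15 min at room temperature, after which fluorescent replication substrate (50 nM final) was added to start the reaction. Fluorescence was read kinetically at 0 and 10 min.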
L3MBTL1 block: qHTS Assay for the Inhibitors of L3MBTL1 | Lethal(3)malignant brain tumor-like protein 1 (Homo sapiens), Q9Y468 | AlphaScreen L3MBTL1–H3K9me1 peptide binding | Potency, µM (doses to about 57.1 µM), for inactives: top-dose activity, negative = inhibition, most hits filed as inhibitors | actives 0.66% (n = 230,000) | AID 485360, 2010; note: % is set by controls: 0 for no effect and ±100 for the full control effect; nearly all actives have a fitted effect of over 60% in size
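L3MBTL1 50 nM + b-AHA-H3(1-15)K9me1 75 nM, 30 min RT; compound added, 30 min RT; streptavidin donor/Ni-chelate acceptor beads 10 ug/mL each final, 30 min RT dark; AlphaScreen read.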
Pol beta inh: qHTS Assay for Inhibitors of DNA Polymerase Beta; P06746; Pol beta primer extension/strand displacement, fluorescence kinetic; Potency, µM (top dose mostly 114 µM), for the others: at the highest dose activity change, negative = inhibition, most hits filed as inhibitors; actives 1.3% (n = 340,000); AID 485314, 2010; note: % is set by controls: 0 for no effect and ±100 for the full control effect
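Kinetic readout of DNA synthesis with strand displacement by Pol beta. Compound and 10 nM enzyme sit 15 min at room temperature; 50 nM substrate starts the reaction, read immediately and at 10 min.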
* marks the source's active call; other numbers are inactive results; [ ] = remark or other dose. Calls come from the whole dose curve; as a rule, active = well fitted curve in the direction sought with a large enough effect; inconclusive = small, poorly fitted or top-dose-only effect, or another doubt; inactive = no such curve, though single readings can be large; an effect the other way counts as inactive or inconclusive. Potency is the fitted concentration of half-maximal effect.

For CN(C)C(=O)c1cc(-c2ccccc2)no1 the results were Pol kappa inh 5%, WRN helicase inh 2%, Pol iota inh -5%, Pol eta inh -3%, L3MBTL1 block -5% and Pol beta inh 2%.
For Cc1ccccc1CN(C)C(=O)[C@H](Cc1ccccc1)NC(=O)c1ccco1 the results were Pol kappa inh -6%, WRN helicase inh -11%, Pol iota inh 5%, Pol eta inh -19% and L3MBTL1 block -4%.
Cc1c(/C=C/C(=O)c2ccccc2O)cnn1C was read as Pol kappa inh 2%, WRN helicase inh 2%, Pol iota inh -5%, Pol eta inh -18%, L3MBTL1 block -1% and Pol beta inh 25%.
For CCOc1ccccc1N(CC(=O)NCCSCc1ccco1)S(=O)(=O)c1ccccc1 the results were Pol kappa inh inconclusive, WRN helicase inh -35%, Pol iota inh inconclusive, Pol eta inh inconclusive and Pol beta inh 28µM*.
Cc1cc(C(=O)Cn2c(CO)nc3ccccc32)c(C)n1C was read as Pol kappa inh -26%, WRN helicase inh -8%[11.6 µM], Pol iota inh 79µM*, Pol eta inh -3%, L3MBTL1 block -20% and Pol beta inh -11%.
`COc1ccc(S(=O)(=O)NNC(=O)Cc2csc(C)n2)cc1[N+](=O)[O-]` gave Pol kappa inh inconclusive, WRN helicase inh 2%[11.6 µM], Pol iota inh 50µM*, Pol eta inh inconclusive and L3MBTL1 block inconclusive.
For O=C(/C=C/[C@H]1O[C@@H](n2cnc3c(NC(=O)c4ccccc4)ncnc32)[C@H](O)[C@@H]1O)NCCc1c[nH]c2ccccc12 the results were WRN helicase inh 6%.
Screening Cn1c(-c2ccccc2)c(/C=N/NC(=O)c2cccnc2)c2ccccc21 returned Pol kappa inh -26%, WRN helicase inh -17%, Pol iota inh 21%, Pol eta inh -18% and Pol beta inh 56µM*.
`O=c1c2ccccc2oc2cc(O)c(C3COCC(CO)C(O)C(O)C3O)c(O)c12` (stereo not drawn) gave Pol kappa inh 2.5µM*.
COc1cc(-c2noc(-c3ccc(N(C)C)c([N+](=O)[O-])c3)n2)cc(OC)c1OC was read as Pol kappa inh -10%, Pol iota inh inconclusive, Pol eta inh -18% and Pol beta inh 28µM*.
`O=c1oc(-c2ccccc2)cc(Cl)c1Cl` gave Pol kappa inh -9%, WRN helicase inh -5%, Pol iota inh inconclusive, Pol eta inh -1% and Pol beta inh 4%.
For Nc1nc2ncccn2c1-c1ccc(F)cc1 the results were WRN helicase inh 1%.
For CCOc1ccc(NC(=O)c2cccc(-n3cccc3)c2)cc1S(=O)(=O)N1CCOCC1 the results were L3MBTL1 block 5.6µM*.
`COc1ccc(Cn2c(O)c(C=Nc3ccc(OC)cc3)c3ccccc3c2=O)cc1` gave Pol kappa inh -20%, WRN helicase inh -13%, Pol iota inh 14%, Pol eta inh -7%, L3MBTL1 block 4% and Pol beta inh 35%.

Source: PubChem
